The text below walks through data of PubChem BioAssay (NCATS).

Molecules are shown by their SMILES. Values joined by “and” are separate entries in the source; they are usually repeats but may differ in a detail not shown here. Equal entries are not always repeated. Records with an inconclusive call do not appear. Values without a mark were called inactive. Calls come from the whole dose curve; as a rule, active = well fitted curve in the direction sought with a large enough effect in the signal ratio, with a control signal flat; inconclusive = small, poorly fitted or top-dose-only effect, or a change in a side signal; inactive = no such curve, though single readings can be large or run the other way; the % refers to the signal ratio.

Chain of Glucocorticoid receptor (Homo sapiens) (P04150 whole entry, looked up): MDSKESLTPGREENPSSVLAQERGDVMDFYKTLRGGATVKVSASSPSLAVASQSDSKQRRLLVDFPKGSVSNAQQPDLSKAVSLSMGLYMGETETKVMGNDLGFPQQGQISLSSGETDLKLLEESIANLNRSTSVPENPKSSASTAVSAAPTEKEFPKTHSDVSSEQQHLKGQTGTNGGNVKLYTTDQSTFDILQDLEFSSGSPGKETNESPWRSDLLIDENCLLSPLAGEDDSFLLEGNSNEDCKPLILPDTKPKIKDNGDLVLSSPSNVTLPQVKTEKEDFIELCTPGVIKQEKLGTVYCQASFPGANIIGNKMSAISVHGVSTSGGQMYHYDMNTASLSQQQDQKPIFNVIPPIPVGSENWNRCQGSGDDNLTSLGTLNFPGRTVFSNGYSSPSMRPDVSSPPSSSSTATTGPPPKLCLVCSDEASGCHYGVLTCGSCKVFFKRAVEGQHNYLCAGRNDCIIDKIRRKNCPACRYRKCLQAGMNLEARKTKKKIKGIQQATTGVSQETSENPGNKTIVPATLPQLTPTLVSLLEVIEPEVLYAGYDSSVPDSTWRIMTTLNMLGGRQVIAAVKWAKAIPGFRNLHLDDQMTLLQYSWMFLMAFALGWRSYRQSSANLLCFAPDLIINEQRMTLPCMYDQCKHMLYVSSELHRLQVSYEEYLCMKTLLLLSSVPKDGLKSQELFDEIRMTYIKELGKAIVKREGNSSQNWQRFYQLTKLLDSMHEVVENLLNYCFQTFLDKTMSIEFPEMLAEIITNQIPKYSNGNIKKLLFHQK

The target of this assay is Glucocorticoid receptor (Homo sapiens) (UniProt P04150). The experiment in a line: qHTS assay for small molecule agonists of glucocorticoid receptor signaling (AID 588532). The following applies: HeLa MMTV-bla, beta-lactamase ratio, agonist, 18 h; active compounds read high; percent of dexamethasone control, DMSO zero. The text has this:
NIH Chemical Genomics Center [NCGC] U.S. Environmental Protection Agency [EPA] National Institutes of Environmental Health Sciences [NIEHS] National Toxicology Program [NTP] NCGC Assay Overview The Glucocorticoid receptor (GR), a nuclear receptor subfamily member and its natural ligands includes […] etc. The GR is a validated drug target for inflammation. GR ligands such as dexamethasone are clinically available as anti-inflammatory drugs. Glucocorticoids implicate role in carbohydrate, protein and lipid metabolisms and programmed cell death. They are also a component of many chemotherapy regimens for the treatment of leukemias, lymphomas, and myelomas because of their role in the induction of apoptosis.
NCGC Assay Protocol Summary Using a beta-lactamase reporter-gene under control of glucocorticoid response element (GRE), a cell-based assay [CellSensor MMTV-bla HeLa cell line assay developed by Invitrogen] was used to measure GR ligands signaling. CellSensor MMTV-bla HeLa cells were used with assay medium containing 1% charcoal/dextran treated FBS, 0.1 mM NEAA, 1 mM sodium pyruvate and 25mM HEPES. The assay was performed in clear bottom black Greiner 1536-well plates. Dexamethasone and Mifepristine were used in the screen as agonist and antagonist positive controls respectively. Library compounds were measured for their ability to stimulate the reporter gene activity. Compounds were screened in a titration series in 1536-well format. The fluorescence intensity (405 nm excitation, 460/530 nm emission) was measured using an EnVision plate reader. Data was normalized relative to Dexamethasone control (0.1 uM, 100%), and DMSO only wells (basal, 0%). Concentration-response titration points for each compound were fitted to the Hill equation yielding concentrations of half-maximal stimulation (EC50) and maximal response (efficacy) values. qHTS protocol for GR beta-lactamase assay in agonist mode [Step] [Parameter] [Value] [Description] 1. Reagent; 6 uL; 1500 cells/well 2. Incubation; 37 C for 3-5 hrs 3. Compounds; 23 nL; 0.59 nM to 92 uM 4. Controls (Dexamethasone); 23 nL, - One column with dose response, start 4.6uM, 1:3 dilutions in duplicates - Final concentrations of 0.1 uM and 2 nM in two columns 5. Incubation; 37 C for 18 hrs 6. Detection reagent; 1 uL of CCF4-dye 7. Incubation; RT for 2 hrs 8. Detection; Fluorescence; Envision plate reader
Background: qHTS replaces the single test concentration by a dilution series.
As for `OC(Cn1cncn1)(Cn1cncn1)c1ccc(F)cc1F`, the activation is 0.0878%. Turning to `CC(=O)Oc1ccccc1C(=O)Nc1ncc([N+](=O)[O-])s1`, the activation was -4.89%. On to `CN(C)c1ccc(C(=C2C=CC(=[N+](C)C)C=C2)c2ccc(N(C)C)cc2)cc1`, for which the activation is -0.396% and -10.9%. The value for `Cc1ccnc2c1NC(=O)c1cccnc1N2C1CC1` was -5.33%; that for `NC(N)=NC(N)=NCCc1ccccc1` was 10% and -5.38%; that for `COc1ccc2cc3[n+](cc2c1OC)CCc1cc2c(cc1-3)OCO2` was 1.14%.

As to `CC[C@H](C)C(=O)O[C@H]1C[C@@H](C)C=C2C=C[C@H](C)[C@H](CC[C@@H]3C[C@@H](O)CC(=O)O3)[C@H]21`, the activation was -4.54%. For the compound `O=C(O)c1cc(=O)[nH]c(=O)[nH]1`, the activation was -4.81%. For `S=P(N1CC1)(N1CC1)N1CC1` the value was -9.54%; for `N=C(N)c1ccc(OCCCCCOc2ccc(C(=N)N)cc2)cc1`, -5.79% and -1.59%. On to `CCc1cc(C(N)=S)ccn1`, for which the activation is 1.04%. For `N[C@@H](Cc1ccc(O)c(O)c1)C(=O)O` the value was -2.15%; for `Nc1nc(N)c2nc(CNc3ccc(C(=O)NC(CCC(=O)O)C(=O)O)cc3)cnc2n1` (stereo not given), 7.7%. For `NNC(=O)c1ccncc1`, the activation is -1.09%. For `Cc1cc(NS(=O)(=O)c2ccc(N)cc2)no1`, the activation was 9.43%.
